Data on 40 compounds can be found in PubChem BioAssay (NCI).

Each structure is given as a SMILES string. This is part of a sample that, as a whole, favours compounds with a hit. Of some 83,000 tested, about 20% had one in any assay.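 Interpretation: 100, growth as untreated; towards 0, rising growth inhibition; 0, no net growth; 0 to -100, cell death. Compounds scoring below 10 were considered active.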 Unmarked numbers belong to inactive results. Calls of active or inactive are those of the source.

In this assay the test system is M14 melanoma. The experiment in a line: NCI-60 one-dose screen, 48 h (100 = growth as untreated, 0 = no growth, -100 = all killed). The note with it: 10 µM unless noted. How it is done:
Growth inhibition of the M14 human tumor cell line is measured as a screen for anti-cancer activity. Cells are grown in 96 well plates and exposed to the test compound for 48 hours. Compounds are tested at a single concentration, which is 10^-5 M for most compounds. The reported endpoint is percent growth (GI% or GIPRCNT), where numbers from 0 - 100% represent growth inhibition, and numbers from -100% - 0 represent cell death. For example, a value of 40 represents 60% growth inhibition. A value of 0 means no net growth occurred over the course of the experiment. A value of -40 indicates 40% of cells at the beginning of the experiment died by the end of the experiment. A value of -100 means all cells are dead at the end of the experiment.
NCI-60 Human Tumor Cell Lines Screen was performed using the standard one-dose NCI protocol, which is described in more detail at https://dtp.cancer.gov/discovery_development/nci-60/default.htm.
Compounds with GIPRCNT values below 10 were considered active. Activity score was based on GIPRCNT using the following formula: […]
Score is 0 for GIPRCNT values of 100 or above, 50 for GIPRCNT values of 0, and 100 for GIPRCNT values of -100.
Take `Cc1c(C)c2c(c(C)c1OC(=O)CCC(=O)[O-])CCC(C)(CCCCCCCCCCC[P+](c1ccccc1)(c1ccccc1)c1ccccc1)O2` (stereo not given): the growth is -60.3% (active).
In the case of `COC(=O)[C@@H](Cc1c[nH]c2ccccc12)NC(=O)[C@H](Cc1ccccc1)NCc1ccncc1` it was 103%; in that of `C=C(C)[C@@H]1CC[C@]2(COC(=O)c3cccnc3)CC[C@]3(C)[C@H](CC[C@@H]4[C@@]5(C)CCCN(C(=O)c6cccnc6)C(C)(C)[C@@H]5CC[C@]43C)[C@@H]12`, 41.5%; in that of `COC(=O)c1c(C)nc(C)c2c1C(=O)C(Br)=C(NCCN1CCOCC1)C2=O`, 87.8%.
Take `O=C1CC2C=CCN2C=C1NC(=O)c1ccccc1` (stereo not given): the growth was 98.8%.
As for `COc1ccc(/C(C)=C(\c2ccc(Cl)cc2)c2ccc(OCCCN(C)C)cc2)cc1`, the figure is 36.8%; as for `O=C(Nc1ccc(Cl)cc1)C1=NCCCCN1`, 75.7%; as for `COc1cc(C(=O)n2nc(NCCCc3ccccc3)c3cc(N)ccc32)cc(OC)c1OC`, 93.6%.
`COc1ccc(S(=O)(=O)N(C)c2oc(-c3ccc(Cl)cc3)nc2C#N)cc1`: the growth was 53.8%.
As for `COc1ccc(-c2cc(-c3ccc(Nc4nc(Nc5ccc(Cl)cc5)nc(Nc5ccc(Cl)cc5)n4)cc3)no2)cc1`, the figure is 86.7%; as for `C=C(C)[C@@H]1CCC[C@]2(C(=O)OC)CC[C@]3(C)[C@@H](CC[C@@H]4[C@@]5(C)CCCNC(C)(C)[C@@H]5CC[C@]43C)[C@@H]12`, 97%.
In the case of `O=C(O)CCCN1C(=O)CSC1=S` it was 93.3%.
In the case of `C=CC(=O)NCc1cccc(Nc2ncc(Br)c(NCCCNC(=O)C3CCC3)n2)c1` it was -31% (active); in that of `C#CCOc1cc(/C=N/Nc2nc(-c3ccc(OC)cc3)cs2)ccc1O`, 94.2%; in that of `Cc1ccc(OCCOCCOCCOCCOc2ccc(C)n(O)c2=S)c(=S)n1O`, -16.1% (active).
Take `COc1cccc2cc(N(C)c3ncnc4ccccc34)ccc12`: the growth was 14.3%.
For `CCOC(=O)/C(=C\c1ccccc1Cl)P(=O)(OCC)OCC`, the growth was 56.6%.
For `FC(F)(F)c1cc(N2CCCCC2)nc(NCCCNc2ccnc3cc(Cl)ccc23)n1`, the growth was 70.9%.
`O=C(CSc1nc(-c2ccccc2)cn1-c1ccc(Cl)cc1)c1ccc([N+](=O)[O-])cc1`: the growth is 82%.
In the case of `C#CCOc1ccc(C2=NN(CCCC)C3N=C(Cl)c4ncn(CCCC)c4N23)cc1OCC#C` (stereo not given) it was 92.2%; in that of `Cc1ccc2c(c1)CC(O)CC1C(=O)N(CCO)CC(=O)N21` (stereo not given), 103%.
As for `CCOc1ccc(N2C(=O)CCSC2=S)cc1`, the figure is 102%; as for `COc1ccc(NC(=O)c2ccc(NC3=C(c4ccc(Cl)cc4)C(=O)NC3=O)cc2)cc1`, 102%.
As for `C#Cc1cccc(Nc2nc(Cl)nc3cc(NC(=O)CCl)ccc23)c1`, the figure is -52.2% (active); as for `O=C1c2c(c3c4cccnc4[nH]c3c3ccc4ccccc4c23)C(=O)N1O`, 49%.
Consider `Cn1cc(-c2ccc3c(Nc4cccc(NC(=O)Nc5cccc(F)c5)c4)ncnc3c2)cn1`, for which the growth is 41.3%.
As for `CCN1CCN(CCOc2ccc(CNc3ccc4nc(CCC5CCCCC5)[nH]c4c3)cc2)CC1`, the figure is -76.5% (active); as for `Cc1ccc(-c2nnc(SCc3nc(N)nc(Nc4ccccc4F)n3)n2-c2ccccc2)cc1`, 103%.
With `COC(=O)c1cc(-c2cc(OC)c(OC)c(OC)c2)[nH]c1N/N=C/c1c(Cl)cccc1Cl`, the growth is 58.7%.
As for `COc1cc(CNC(=O)CCCC/C=C/C(C)C)ccc1OCc1cn(-c2ccc(C(F)(F)F)cc2)nn1`, the figure is 97.5%; as for `COc1ccc(Nc2nc(Nc3cc(C)[nH]n3)c3cc(OC)c(OC)cc3n2)cc1`, -75.6% [20 µM] (active).
As for `O=C(Nc1ccc(Oc2cccc(F)c2)c(Cl)c1)c1cnccn1`, the figure is 25.6%; as for `N=C(N)c1ccc(-c2ccc(-c3ccccc3)s2)nc1`, 88.7%; as for `CCc1ccc(Cc2cnc(NC(=O)c3cc(C)oc3C)s2)cc1`, 21.4%.
Take `O=C(/C=C/c1ccco1)c1ccc(Nc2ccnc3cc(Cl)ccc23)cc1`: the growth was 83.3%.
In the case of `CN(C)c1ccc(Cc2cc(-c3ccccc3)nn(C/C(=N/O)c3ccccc3)c2=O)cc1` it was 57%; in that of `COc1nc2ccccc2cc1/C=C1/C=C(c2ccccc2)NC1=O`, 24.6%.
For `C=C(C)[C@@H]1CC[C@]2(C(=O)NC(C)=O)CC[C@]3(C)[C@H](CC[C@@H]4[C@@]5(C)CCCNC(C)(C)[C@@H]5CC[C@]43C)[C@@H]12`, the growth is -65.3% (active).
As for `COc1cc(C2=Nc3c(N)nc(N)nc3NC(c3cccc(Nc4ccnc5cc(C(F)(F)F)ccc45)c3)C2)cc(OC)c1OC` (stereo not given), the figure is 72.3%; as for `COc1cccc(NC(=O)c2sc3nc(C)c(C(=O)c4ccccc4)cc3c2N)c1`, 80.6%.
